Laboratory results reported in the supplement of paper PMC10849652.
Of roughly 7,900 targets only a part is listed; those with a hit were picked by preference. About 0.6% of all pairs of compound and target were hits.

Assays:
Assay in all cases: log2 fold change, soluble protein after heating vs DMSO (PISA); higher = thermal stabilisation; K562 cells, 10 uM, 30 min; active = over 0.2 and 3.5 SD of the protein, either way, in both replicates (recomputed)
[1] = compound: CS(=O)(=O)c1ccc(-c2cnc(N)c(C(=O)Nc3ccccc3)n2)cc1
Procedure, shortened: (§1)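 Quantification of soluble protein used TMTpro 16plex LC-MS/MS, with channel sums equalised. Samples were the supernatant after 21,000xg for 90 min of pooled aliquots from K562 cells (2×10^6 cells/mL) treated with 10 μM compound for 30 min, heated for 3 min over 48°C-58°C, and extracted in PBS with 0.5% NP-40 at 4°C. Values, from duplicates, describe thermal stability against control samples on a log2 fold-change scale.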

crizotinib = compound: C[C@@H](Oc1cc(-c2cnn(C3CCNCC3)c2)cnc1N)c1c(Cl)ccc(F)c1Cl [crizotinib]
Procedure, shortened: as §1

[2] = compound: C[C@@H]1COCCN1C2=NC(=NC(=C2)C3(CC3)S(=O)(=O)C)C4=C5C=CNC5=CC=C4
Procedure, shortened: as §1

[3] = compound: C[C@H](C1=CC=C(C=C1)C(=O)NC2=C3C=CNC3=NC=C2)N
Procedure, shortened: as §1

duvelisib = compound: C[C@H](Nc1ncnc2nc[nH]c12)c1cc2cccc(Cl)c2c(=O)n1-c1ccccc1 [duvelisib]
Procedure, shortened: as §1

gandotinib = compound: Cc1cc(Nc2cc(CN3CCOCC3)c3nc(C)c(Cc4ccc(Cl)cc4F)n3n2)n[nH]1 [gandotinib]
Procedure, shortened: as §1

tozasertib = compound: Cc1cc(Nc2cc(N3CCN(C)CC3)nc(Sc3ccc(NC(=O)C4CC4)cc3)n2)n[nH]1 [tozasertib]
Procedure, shortened: as §1

[4] = compound: Cc1cc(SCc2sc(-c3ccc(C(F)(F)F)cc3)nc2C)ccc1OCC(=O)O
Procedure, shortened: as §1

doramapimod = compound: Cc1ccc(-n2nc(C(C)(C)C)cc2NC(=O)Nc2ccc(OCCN3CCOCC3)c3ccccc23)cc1 [doramapimod]
Procedure, shortened: as §1

ispinesib = compound: Cc1ccc(C(=O)N(CCCN)[C@@H](c2nc3cc(Cl)ccc3c(=O)n2Cc2ccccc2)C(C)C)cc1 [ispinesib]
Procedure, shortened: as §1

bafetinib = compound: Cc1ccc(NC(=O)c2ccc(CN3CC[C@H](N(C)C)C3)c(C(F)(F)F)c2)cc1Nc1nccc(-c2cncnc2)n1 [bafetinib]
Procedure, shortened: as §1

[5] = compound: Cc1cccc(CC(=O)N2CCc3c2ccc(-c2cn(C)c4ncnc(N)c24)c3F)n1
Procedure, shortened: as §1

nilotinib = compound: Cc1cn(-c2cc(NC(=O)c3ccc(C)c(Nc4nccc(-c5cccnc5)n4)c3)cc(C(F)(F)F)c2)cn1 [nilotinib]
Procedure, shortened: as §1

[6] = compound: Cc1nc(Nc2n[nH]c3c2CN(C(=O)N[C@H](CN(C)C)c2ccccc2)C3(C)C)c2sccc2n1
Procedure, shortened: as §1

dasatinib = compound: Cc1nc(Nc2ncc(C(=O)Nc3c(C)cccc3Cl)s2)cc(N2CCN(CCO)CC2)n1 [dasatinib]
Procedure, shortened: as §1

[7] = compound: Cc1ncc(-c2ccnc(Nc3ccc(S(C)(=O)=O)cc3)n2)n1C(C)C
Procedure, shortened: as §1

[8] = compound: Cn1cc(-c2ccc3c(c2)CCN3C(=O)Cc2cccc(C(F)(F)F)c2)c2c(N)ncnc21
Procedure, shortened: as §1

[9] = compound: Cn1cc(-c2ccc3nnc(C(F)(F)c4ccc5ncccc5c4)n3n2)cn1
Procedure, shortened: as §1

tipifarnib = compound: Cn1cncc1[C@@](N)(c1ccc(Cl)cc1)c1ccc2c(c1)c(-c1cccc(Cl)c1)cc(=O)n2C [tipifarnib]
Procedure, shortened: as §1

mubritinib = compound: FC(F)(F)c1ccc(/C=C/c2nc(COc3ccc(CCCCn4ccnn4)cc3)co2)cc1 [mubritinib]
Procedure, shortened: as §1

Measured: log2 fold change

CSK (UniProt P41240)
inactive: [1] 0.082 | crizotinib -0.033 | [2] 0.112 | [3] -0.004 | duvelisib -0.018 | gandotinib -0.018 | tozasertib 0.026 | [4] 0.046 | doramapimod 0.003 | ispinesib -0.028 | bafetinib 0.088 | [5] 0.019 | nilotinib 0.126 | [6] -0.001 | dasatinib 0.137 | [7] 0.017 | [8] 0.019 | [9] -0.031 | tipifarnib -0.129 | mubritinib 0.107

CDK5RAP3 isoform 4 (UniProt Q96JB5)
inactive: [1] -0.017 | crizotinib -0.054 | [2] 0.044 | [3] -0.038 | duvelisib 0.005 | gandotinib -0.051 | tozasertib 0.015 | [4] 0.016 | doramapimod -0.033 | ispinesib -0.036 | bafetinib 0.039 | [5] 0.122 | nilotinib -0.094 | [6] 0.012 | dasatinib -0.082 | [7] 0.054 | [8] 0.008 | [9] 0.024 | tipifarnib -0.052 | mubritinib 0.083

CDC42EP1 (UniProt Q00587)
inactive: [1] -0.006 | [2] 0.019 | [3] -0.041 | duvelisib -0.061 | tozasertib -0.192 | [4] 0.073 | doramapimod 0.076 | ispinesib -0.327 | bafetinib -0.115 | [5] 0.092 | nilotinib -0.072 | dasatinib -0.2 | [7] -0.211 | [8] 0.079 | [9] 0.051 | tipifarnib 0.049 | mubritinib 0.007
active: crizotinib -0.566 | gandotinib -0.524 | [6] -0.59

CLPP (UniProt Q16740)
UniProt Q16740, sequence (Q16740 whole entry, looked up): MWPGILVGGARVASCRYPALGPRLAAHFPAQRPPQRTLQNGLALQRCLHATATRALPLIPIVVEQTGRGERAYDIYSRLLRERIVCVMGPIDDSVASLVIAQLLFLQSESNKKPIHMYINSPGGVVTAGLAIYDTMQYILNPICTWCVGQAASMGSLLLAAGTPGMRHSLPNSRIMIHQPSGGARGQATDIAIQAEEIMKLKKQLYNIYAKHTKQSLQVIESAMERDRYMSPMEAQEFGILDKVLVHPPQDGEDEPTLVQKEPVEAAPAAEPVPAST
inactive: [1] 0.05 | [2] 0.058 | [3] -0.025 | duvelisib 0.006 | gandotinib 0.008 | tozasertib -0.02 | [4] 0.017 | doramapimod 0.003 | ispinesib 0.105 | bafetinib 0.025 | [5] -0.045 | nilotinib 0.022 | [6] 0.005 | dasatinib 0.063 | [7] -0.016 | [8] 0.115 | [9] 0.02 | tipifarnib 0.003 | mubritinib 0.004
active: crizotinib 0.348

CLASP2 isoform 3 (UniProt O75122)
UniProt O75122, sequence (O75122 whole entry, looked up): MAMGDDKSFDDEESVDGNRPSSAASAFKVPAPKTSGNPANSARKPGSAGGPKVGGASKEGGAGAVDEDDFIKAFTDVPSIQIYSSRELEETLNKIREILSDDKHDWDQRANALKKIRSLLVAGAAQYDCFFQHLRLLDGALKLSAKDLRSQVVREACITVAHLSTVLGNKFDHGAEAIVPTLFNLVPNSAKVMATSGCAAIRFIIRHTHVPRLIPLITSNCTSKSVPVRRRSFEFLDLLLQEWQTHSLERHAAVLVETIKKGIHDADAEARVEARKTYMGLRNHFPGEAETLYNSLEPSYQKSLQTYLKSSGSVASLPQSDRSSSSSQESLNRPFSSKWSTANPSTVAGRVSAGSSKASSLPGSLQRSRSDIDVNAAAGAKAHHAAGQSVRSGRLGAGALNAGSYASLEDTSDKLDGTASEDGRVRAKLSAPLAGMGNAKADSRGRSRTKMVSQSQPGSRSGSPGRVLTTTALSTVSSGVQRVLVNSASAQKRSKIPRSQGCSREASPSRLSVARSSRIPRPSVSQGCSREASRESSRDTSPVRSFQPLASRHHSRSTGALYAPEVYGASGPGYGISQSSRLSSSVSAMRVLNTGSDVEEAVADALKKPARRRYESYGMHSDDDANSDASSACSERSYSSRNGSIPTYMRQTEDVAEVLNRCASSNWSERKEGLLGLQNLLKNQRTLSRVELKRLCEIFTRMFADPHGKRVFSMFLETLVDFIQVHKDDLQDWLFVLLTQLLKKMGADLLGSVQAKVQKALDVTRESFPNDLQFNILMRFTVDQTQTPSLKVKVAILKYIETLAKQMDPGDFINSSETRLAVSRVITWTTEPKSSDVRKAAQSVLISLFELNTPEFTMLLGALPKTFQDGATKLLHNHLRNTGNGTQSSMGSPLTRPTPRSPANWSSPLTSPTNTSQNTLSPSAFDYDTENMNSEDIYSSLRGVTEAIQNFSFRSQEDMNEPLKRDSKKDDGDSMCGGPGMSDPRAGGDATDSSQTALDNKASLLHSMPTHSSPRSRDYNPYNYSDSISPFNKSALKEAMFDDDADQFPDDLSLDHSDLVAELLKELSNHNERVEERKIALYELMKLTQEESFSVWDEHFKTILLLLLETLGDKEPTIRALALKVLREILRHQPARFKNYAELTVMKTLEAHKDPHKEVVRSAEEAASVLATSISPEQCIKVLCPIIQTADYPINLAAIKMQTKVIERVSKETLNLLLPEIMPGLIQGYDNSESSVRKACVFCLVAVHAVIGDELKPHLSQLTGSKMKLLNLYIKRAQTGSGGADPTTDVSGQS
active: gandotinib -0.314 | [6] -0.279
inactive: [1] -0.035 | crizotinib -0.201 | [2] 0.044 | [3] -0.029 | duvelisib 0.047 | tozasertib -0.06 | [4] 0.074 | doramapimod -0.007 | ispinesib -0.054 | bafetinib 0.016 | [5] 0.058 | nilotinib -0.067 | dasatinib -0.175 | [7] -0.188 | [8] 0.013 | [9] 0.012 | tipifarnib -0.089 | mubritinib 0.022

CRLF3 (UniProt Q8IUI8)
UniProt Q8IUI8, sequence (Q8IUI8 whole entry, looked up): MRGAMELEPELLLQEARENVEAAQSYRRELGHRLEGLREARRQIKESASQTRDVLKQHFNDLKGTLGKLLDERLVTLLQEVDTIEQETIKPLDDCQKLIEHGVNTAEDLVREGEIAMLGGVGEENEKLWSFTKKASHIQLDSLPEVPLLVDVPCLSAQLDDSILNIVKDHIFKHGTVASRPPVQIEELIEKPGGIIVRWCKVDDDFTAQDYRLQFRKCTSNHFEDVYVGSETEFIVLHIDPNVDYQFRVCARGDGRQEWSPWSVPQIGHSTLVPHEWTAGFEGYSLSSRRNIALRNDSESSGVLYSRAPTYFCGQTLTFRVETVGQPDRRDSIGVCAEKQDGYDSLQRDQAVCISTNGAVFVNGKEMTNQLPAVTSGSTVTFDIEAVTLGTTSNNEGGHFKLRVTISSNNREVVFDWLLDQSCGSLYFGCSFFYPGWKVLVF
inactive: [1] 0.053 | crizotinib -0.015 | [2] 0.048 | [3] 0.017 | duvelisib 0.076 | gandotinib 0.016 | tozasertib 0.021 | [4] 0.019 | doramapimod 0.138 | ispinesib -0.059 | bafetinib -0.032 | [5] -0.045 | nilotinib -0.043 | [6] -0.117 | dasatinib -0.145 | [7] 0.011 | [8] 0.025 | [9] 0.024 | tipifarnib -0.018 | mubritinib 0.032

CCNH (UniProt P51946)
inactive: [1] -0.033 | crizotinib 0.033 | [2] 0.048 | [3] -0.031 | duvelisib 0.037 | gandotinib 0.013 | tozasertib 0.046 | [4] -0.01 | doramapimod -0.086 | ispinesib 0.098 | bafetinib -0.064 | [5] -0.01 | nilotinib -0.008 | [6] 0.113 | dasatinib 0.023 | [7] -0.056 | [8] -0.005 | [9] 0.005 | tipifarnib 0.051 | mubritinib 0.08

CLTB (UniProt P09497)
UniProt P09497, sequence (P09497 whole entry, looked up): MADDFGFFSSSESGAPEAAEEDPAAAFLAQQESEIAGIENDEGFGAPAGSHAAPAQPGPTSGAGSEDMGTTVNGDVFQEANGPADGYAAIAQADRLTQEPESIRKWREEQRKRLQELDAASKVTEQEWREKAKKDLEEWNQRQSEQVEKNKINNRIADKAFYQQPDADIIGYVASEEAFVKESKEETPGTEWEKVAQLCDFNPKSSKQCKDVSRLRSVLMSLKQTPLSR
inactive: [1] -0.058 | crizotinib 0.007 | [2] -0.004 | [3] -0.047 | duvelisib -0.035 | gandotinib 0.026 | tozasertib -0.011 | [4] -0.056 | doramapimod -0.012 | ispinesib 0.085 | bafetinib 0.095 | [5] 0.002 | nilotinib 0.077 | [6] 0.024 | dasatinib 0.081 | [7] 0.005 | [8] -0.02 | [9] -0.019 | tipifarnib -0.006 | mubritinib -0.016

CERS2 (UniProt Q96G23)
UniProt Q96G23, sequence (Q96G23 whole entry, looked up): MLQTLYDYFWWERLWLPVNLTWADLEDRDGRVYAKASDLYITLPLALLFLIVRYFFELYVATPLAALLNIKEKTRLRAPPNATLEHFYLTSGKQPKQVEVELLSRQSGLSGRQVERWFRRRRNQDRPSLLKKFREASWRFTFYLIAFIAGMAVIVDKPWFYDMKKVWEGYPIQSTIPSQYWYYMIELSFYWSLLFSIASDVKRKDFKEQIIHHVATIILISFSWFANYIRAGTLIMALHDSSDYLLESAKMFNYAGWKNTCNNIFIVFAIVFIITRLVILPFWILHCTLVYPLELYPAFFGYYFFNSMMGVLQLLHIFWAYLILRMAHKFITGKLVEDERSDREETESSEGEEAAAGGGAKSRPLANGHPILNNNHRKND
inactive: [1] -0.027 | [2] -0.054 | [3] -0.034 | duvelisib 0.036 | gandotinib -0.203 | tozasertib -0.049 | [4] -0.032 | doramapimod -0.04 | bafetinib -0.177 | [5] 0.064 | nilotinib -0.128 | [6] -0.015 | dasatinib -0.113 | [7] 0.028 | [8] -0.034 | [9] 0.028 | tipifarnib -0.074 | mubritinib -0.03
active: crizotinib -0.294 | ispinesib -0.466

CIZ1 (UniProt Q9ULV3)
inactive: [1] -0.008 | crizotinib -0.097 | [2] 0.017 | [3] -0.079 | duvelisib 0.004 | gandotinib -0.121 | tozasertib 0.022 | [4] 0.016 | doramapimod 0.005 | ispinesib -0.015 | bafetinib -0.063 | [5] 0.013 | nilotinib 0.016 | [6] -0.181 | dasatinib -0.016 | [7] -0.063 | [8] 0.021 | [9] -0.066 | tipifarnib 0.008 | mubritinib 0.019

CETN2 (UniProt P41208)
UniProt P41208, sequence (P41208 whole entry, looked up): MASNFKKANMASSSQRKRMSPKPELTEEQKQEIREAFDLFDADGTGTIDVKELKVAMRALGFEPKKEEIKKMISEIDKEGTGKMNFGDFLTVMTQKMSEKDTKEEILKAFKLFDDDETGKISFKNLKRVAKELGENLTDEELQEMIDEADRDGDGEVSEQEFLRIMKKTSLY
inactive: [1] 0.011 | crizotinib 0.103 | [2] 0.066 | [3] 0.003 | duvelisib -0.003 | gandotinib 0.041 | tozasertib -0.01 | [4] -0.135 | doramapimod 0.017 | ispinesib 0.084 | bafetinib -0.029 | [5] -0.131 | nilotinib 0.071 | [6] -0.055 | dasatinib 0.081 | [7] -0.001 | [8] -0.013 | [9] 0.03 | tipifarnib 0.216 | mubritinib 0.036

CPD (UniProt O75976)
UniProt O75976, sequence (O75976 whole entry, looked up): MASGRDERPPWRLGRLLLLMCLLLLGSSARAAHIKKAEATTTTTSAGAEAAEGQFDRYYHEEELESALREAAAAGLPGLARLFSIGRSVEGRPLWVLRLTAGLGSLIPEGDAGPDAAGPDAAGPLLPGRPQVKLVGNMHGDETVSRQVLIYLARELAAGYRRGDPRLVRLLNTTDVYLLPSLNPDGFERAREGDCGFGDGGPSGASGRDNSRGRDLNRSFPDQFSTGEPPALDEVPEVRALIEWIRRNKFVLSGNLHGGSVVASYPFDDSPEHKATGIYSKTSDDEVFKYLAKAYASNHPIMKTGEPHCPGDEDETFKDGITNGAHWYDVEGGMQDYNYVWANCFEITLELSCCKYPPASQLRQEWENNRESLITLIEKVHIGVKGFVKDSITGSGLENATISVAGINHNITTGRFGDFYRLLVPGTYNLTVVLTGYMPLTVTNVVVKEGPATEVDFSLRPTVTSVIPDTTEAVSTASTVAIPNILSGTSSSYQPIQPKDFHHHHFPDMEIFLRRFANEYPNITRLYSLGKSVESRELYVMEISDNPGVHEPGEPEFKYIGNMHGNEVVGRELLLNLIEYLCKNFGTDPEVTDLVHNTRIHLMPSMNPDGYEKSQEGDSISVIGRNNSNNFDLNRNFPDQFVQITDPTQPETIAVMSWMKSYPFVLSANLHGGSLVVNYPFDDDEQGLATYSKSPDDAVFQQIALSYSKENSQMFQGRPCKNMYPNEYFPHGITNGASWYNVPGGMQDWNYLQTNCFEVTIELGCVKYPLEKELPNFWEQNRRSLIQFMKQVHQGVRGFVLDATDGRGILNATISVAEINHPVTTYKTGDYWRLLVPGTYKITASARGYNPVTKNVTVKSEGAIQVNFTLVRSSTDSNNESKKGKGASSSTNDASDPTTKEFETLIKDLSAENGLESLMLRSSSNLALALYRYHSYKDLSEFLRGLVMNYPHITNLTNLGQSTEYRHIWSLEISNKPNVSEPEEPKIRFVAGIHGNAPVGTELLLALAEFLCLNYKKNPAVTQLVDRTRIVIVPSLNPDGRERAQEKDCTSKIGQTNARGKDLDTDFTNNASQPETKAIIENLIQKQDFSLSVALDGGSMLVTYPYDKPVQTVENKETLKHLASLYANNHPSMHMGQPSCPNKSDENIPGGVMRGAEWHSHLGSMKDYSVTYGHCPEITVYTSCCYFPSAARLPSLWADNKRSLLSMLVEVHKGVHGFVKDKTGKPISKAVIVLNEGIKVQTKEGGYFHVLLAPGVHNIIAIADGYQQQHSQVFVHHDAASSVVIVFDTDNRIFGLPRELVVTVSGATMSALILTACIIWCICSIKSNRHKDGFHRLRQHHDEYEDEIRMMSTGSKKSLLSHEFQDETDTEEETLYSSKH
active: crizotinib -0.294
inactive: [1] 0 | [2] 0.002 | [3] 0.019 | duvelisib 0.036 | gandotinib 0.033 | tozasertib -0.036 | [4] -0.01 | doramapimod 0.028 | ispinesib -0.174 | bafetinib -0.07 | [5] 0.01 | nilotinib -0.007 | [6] -0.033 | dasatinib 0.026 | [7] -0.029 | [8] -0.029 | [9] 0.026 | tipifarnib 0.055 | mubritinib -0.009

CASP3 (UniProt P42574)
inactive: [1] 0.017 | crizotinib 0.036 | [2] -0.059 | [3] -0.057 | duvelisib -0.025 | gandotinib -0.019 | tozasertib -0.036 | [4] -0.05 | doramapimod -0.022 | ispinesib -0.004 | bafetinib -0.031 | [5] -0.042 | nilotinib 0.013 | [6] -0.012 | dasatinib 0.002 | [7] -0.007 | [8] 0.008 | [9] -0.022 | tipifarnib -0.055 | mubritinib 0.007

CLPTM1L (UniProt Q96KA5)
UniProt Q96KA5, sequence (Q96KA5 whole entry, looked up): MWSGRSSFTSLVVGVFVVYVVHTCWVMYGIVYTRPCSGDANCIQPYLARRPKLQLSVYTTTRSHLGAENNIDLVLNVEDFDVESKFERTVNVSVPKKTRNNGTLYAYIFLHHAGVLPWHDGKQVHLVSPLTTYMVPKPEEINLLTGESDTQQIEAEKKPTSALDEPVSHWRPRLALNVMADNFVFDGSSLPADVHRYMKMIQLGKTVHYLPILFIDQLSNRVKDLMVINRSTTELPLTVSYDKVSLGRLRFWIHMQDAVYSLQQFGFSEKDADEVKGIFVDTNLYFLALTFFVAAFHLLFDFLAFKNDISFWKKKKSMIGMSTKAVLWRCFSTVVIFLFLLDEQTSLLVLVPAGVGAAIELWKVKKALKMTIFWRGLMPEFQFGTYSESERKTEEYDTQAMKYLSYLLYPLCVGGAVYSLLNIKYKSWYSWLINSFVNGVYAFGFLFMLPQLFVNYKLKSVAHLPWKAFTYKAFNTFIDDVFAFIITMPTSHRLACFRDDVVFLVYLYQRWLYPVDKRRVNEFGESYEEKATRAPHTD
inactive: [1] 0.036 | crizotinib -0.08 | [2] 0.025 | [3] -0.013 | duvelisib 0.047 | tozasertib 0.012 | [4] 0 | doramapimod -0.012 | bafetinib -0.186 | [5] 0.07 | nilotinib -0.103 | [6] 0.009 | dasatinib -0.045 | [7] -0.016 | [8] -0.042 | [9] 0.011 | tipifarnib -0.056 | mubritinib 0.02
active: gandotinib -0.268 | ispinesib -0.326

CD55 isoform 7 (UniProt P08174)
inactive: [1] -0.023 | crizotinib 0.081 | [2] -0.096 | [3] -0.14 | duvelisib -0.021 | gandotinib 0.052 | tozasertib 0.067 | [4] -0.031 | doramapimod 0.02 | ispinesib 0.132 | bafetinib 0.168 | [5] -0.06 | nilotinib 0.086 | [6] 0.027 | dasatinib 0.096 | [7] -0.026 | [8] -0.051 | [9] -0.012 | tipifarnib -0.027 | mubritinib -0.075

CA1 (UniProt P00915)
UniProt P00915, sequence (P00915 whole entry, looked up): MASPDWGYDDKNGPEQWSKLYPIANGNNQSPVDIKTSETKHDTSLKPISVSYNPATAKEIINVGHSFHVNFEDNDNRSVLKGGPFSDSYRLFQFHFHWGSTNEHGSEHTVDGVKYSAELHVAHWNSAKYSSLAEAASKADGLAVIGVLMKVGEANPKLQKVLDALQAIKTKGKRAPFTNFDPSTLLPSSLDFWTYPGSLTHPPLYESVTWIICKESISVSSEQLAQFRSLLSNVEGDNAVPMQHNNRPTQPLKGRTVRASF
inactive: [1] 0.005 | crizotinib 0 | [2] 0.046 | [3] -0.094 | duvelisib -0.001 | gandotinib -0.036 | tozasertib 0.018 | [4] 0.019 | doramapimod -0.012 | ispinesib 0.116 | bafetinib -0.017 | [5] -0.055 | nilotinib -0.004 | [6] -0.014 | dasatinib -0.007 | [7] 0.011 | [8] 0.029 | [9] -0.008 | tipifarnib -0.011 | mubritinib 0.067
